Pf apPOL inh = Pf-apPOL DNA polymerase inhibition | 0.25% of 210,000 active | Recombinant Pf-apPOL, molecular beacon fluorescence, 1.5 h | inhibition, % at 10 µM
mHTT CaM bind = disrupts binding of mutant huntingtin to calmodulin. AlphaScreen His-mHTT/GST-CaM binding, luminescence. AID 1671202. P42858. 3.6% of 190,000 active. inhibition, % at 15 µM;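 also: 0% = both proteins with DMSO and 100% = one protein alone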
Active calls of the source: *; nt = not tested or not shown. The sample as a whole holds a higher share of hits than the screen did. Rule as the data show it: active = inhibition above about 50%; inactive = the rest.

SMILES	Pf apPOL inh	mHTT CaM bind
Cc1cccc(NC(=O)C2CCN(c3ncc(-c4ccccc4)cn3)CC2)c1	1	-8
c1ccc(OCC2CN3CCOB(OCC3)O2)cc1 (stereo not drawn)	-11	2
CN(C)c1ncncc1N1CCC(C(=O)N2CCN(c3ccccc3F)CC2)CC1	-2	-3
Cc1ccccc1CCNC(=O)c1cc2n(n1)CCCN(Cc1ccc(F)cc1)C2=O	10	2
Cc1ccc(N=Cc2cc(Br)cc(Cl)c2O)c(N)c1	4	61*
COc1ccccc1CC(=O)N1CCCn2nc(-c3ccc(Cl)cc3)cc2C1	-2	71*
CCc1ccc(-c2nc3cc(NC(=O)COc4ccc(OC)cc4)ccc3o2)cc1	6	6
O=C(Nc1ccc(F)c(F)c1)c1ccc(F)c(S(=O)(=O)NCc2ccco2)c1	-21	0
COc1cc(C)ccc1OCCCOc1cccc(C=O)c1	-5	-26
CCCNc1cc(N2CCC(CCC(=O)Nc3ccc4c(c3)OCCO4)CC2)ncn1	-4	9
Cc1ccc2c(c1)C1C=CCC1C(c1ccccc1Br)N2 (stereo not drawn)	-8	77*
Cc1ccc(NC(=O)N2CCC(N3CCN(Cc4ccccc4)C3=O)CC2)cc1	4	-4
CCCc1c(C)nc2c(C(=O)NCc3ccccc3)c[nH]n2c1=O	-9	21
O=C(c1ccccc1F)N1CCCC1c1nc(-c2ccc(F)cc2F)no1 (stereo not drawn)	-2	-5
O=C(/C=C/c1ccc(-c2ccccc2[N+](=O)[O-])o1)c1cc2ccccc2o1	11	77*
COc1ccc(N2CCN(S(=O)(=O)c3ccccc3)CC2)cc1	-7	16
COc1cc2c(cc1OC)CN(c1c([N+](=O)[O-])cc(C(F)(F)F)cc1[N+](=O)[O-])CC2	0	nt
COc1ccccc1CNC(=O)c1nc(-c2ccc(C)cc2)n2c1CCCCC2	-1	61*
COc1ccc(OC)c(CNc2sc3c(c2C(=O)Nc2cc(OC)ccc2OC)CCC3)c1	-16	66*
COCCOCC(=O)N1c2ccccc2C(C)(c2ccc(Cl)cc2)CC1(C)C (stereo not drawn)	-6	34
O=C(NC1CC1)C(=O)N1CCN(c2cccc(Cl)c2)CC1	-10	-11
CCCCNC(=O)C1=Cc2ccccc2OC=C1	-110	-7
COc1ccc(-c2c(C)c3ccc(OC)cc3oc2=O)c(OC)c1	-14	-14
CC(C)CN1CCn2cc(C(=O)N3CCN(c4ccccc4F)CC3)nc2C1	-9	38
CCc1ccc(OCCNc2cc(N3CC(C)NC(C)C3)ccc2[N+](=O)[O-])cc1 (stereo not drawn)	-1	100*
SMILES	Pf apPOL inh	mHTT CaM bind
COc1cccc(C(NC(=O)c2ccccc2)c2ccc3cccnc3c2O)c1 (stereo not drawn)	0	100*
CC1CC(=O)N(c2ccc(NC3CCCc4ccccc43)c([N+](=O)[O-])c2)C1=O (stereo not drawn)	-24	32
Cc1cc(C2CCCN2Cc2cc(Br)ccc2O)on1 (stereo not drawn)	-1	-14
O=C(Cc1ccccc1F)N1CCCn2nc(-c3ccc(Cl)cc3)cc2C1	-16	30
O=C(Nc1cc(Cl)cc(Cl)c1)c1ccc(F)c(S(=O)(=O)NCc2ccc(F)cc2)c1	39	53*
Cn1nc(-c2nc(C3CC3)no2)c2c1CCN(C(=O)c1ccc(F)c(F)c1)C2	-2	-6
O=[N+]([O-])c1ccc(N2CCOCC2)cc1SCc1ccco1	-6	24
O=C(NCc1ccco1)C(=O)Nc1ccc2c(c1)OCO2	-2	0
Cc1cccc(NC(=O)N2CCCC(CCC(=O)NCc3ccc(F)cc3F)C2)c1 (stereo not drawn)	-1	4
c1cc(-c2noc(-c3cccc4[nH]ccc34)n2)cc(-c2ccn[nH]2)c1	4	62*
CCCCC[C@H](C)N1C[C@@H](COCc2ccccc2)Oc2cc(N3CC[C@H](N(C)C)C3)ccc2S1(=O)=O	-11	-13
CCC1=NN(C(=O)c2ccc(Cl)cc2)C(O)(C(F)(F)F)C1 (stereo not drawn)	94*	8
CCN1CCN(c2nc(Cc3ccccc3)nc3sc4c(c23)CCCC4)CC1	-6	66*
COCCNC(=O)NC1CCCN(c2cc(N3CCCC3)ncn2)C1 (stereo not drawn)	1	-1
COc1ccccc1NC1=CC(=NS(=O)(=O)c2ccc(C)cc2)c2ccccc2C1=O	5	93*

High-throughput results from PubChem BioAssay.
